The text below walks through data of ChEMBL document CHEMBL4513149, “CO-ADD screening of MMV (CH) - MMV compounds” (2021).

Potency and affinity values are given separately.

The test system of this assay is Escherichia coli. As to conditions: Concentration 20 uM; ASSAY_TEST Inhibition of Bacterial Growth; detection method Absorption (OD600); MEDIA CAMHB; plate type 384well; NBS; CORNING #3640; time 18 hr.
Broadly, the Inhibition is the relative decrease from the control value, in per cent. For the compound `O=C(N[C@H](Cc1ccccc1)C(=O)Nc1ccccc1N1CCOCC1)c1cccs1`, the Inhibition came to 8.05%.

As for `Cc1nn(C(=O)Nc2cccc(C(F)(F)F)c2)c(C)c1Sc1ncccn1`, the Inhibition was 7.79%.

Consider `CCOc1ccccc1C(=O)Nc1cccc(-c2nc3ncccn3c2C)c1`, for which the Inhibition was 10.22%.

Consider `CC(C)(C)n1nc(Cc2ccc(F)c(Cl)c2)c2c(N)ncnc21`, for which the Inhibition is listed as 11.38%.

For `Cc1cccc(-c2nc(Nc3ccncn3)c3sccc3n2)n1`, the Inhibition was determined as 8.12%.

With `CCS(=O)(=O)N(Cc1ccco1)Cc1cc2ccc(C)cc2nc1O`, the Inhibition is -2.16%.

Take `O=C(Cn1ccnc1[N+](=O)[O-])NCc1ccccc1` [BENZNIDAZOLE]: the Inhibition turned out to be 9.92%.

`CC1(COc2ccc(N3CCC(Oc4ccc(OC(F)(F)F)cc4)CC3)cc2)Cn2cc([N+](=O)[O-])nc2O1` (stereo not given): the Inhibition worked out at 11.79%.

For the compound `Cc1ccc2[nH]c(C3CCCNC3)c(-c3ccncc3)c2c1.Cl.Cl` (stereo not given), the Inhibition was 2.54%.

On to `C[C@H](C(N)=O)N1CCCC[C@H]1c1ccc(OCc2cccc(F)c2)cc1`, for which the Inhibition was found to be 11.68%.

As to `COc1ccc2nc(C)cc(OCC(=O)Nc3ccccc3OC)c2c1`, the Inhibition is reported as 13.22%.

With `CC1(C)Cc2c(c(N3CCOCC3)nc3snc(Br)c23)CO1`, the Inhibition is recorded as 4.52%.

Take `COCC(C)NC(=O)CSc1ncnc2sc(-c3ccccc3)cc12` (stereo not given): the Inhibition came out at 9.3%.

`COc1cc(C2=NCCN2)ccc1-n1cc(-c2cccc(C3=NCCN3)c2)nn1.O=CO.O=CO`: the Inhibition was 8.11%.

Consider `CC(C)NCC(=O)Nc1cccc(C(=O)Nc2cccc(C(F)(F)F)c2)c1`, for which the Inhibition was -2.15%.

`c1cc(C2=NCCN2)cc(-c2cc(-c3ccc(C4=NCCN4)cc3)no2)c1`: the Inhibition is on record as 8.18%.

As to `c1ccc(Oc2ccc(-c3cc(N4CCOCC4)[nH]n3)cc2)cc1`, the Inhibition amounted to 4.28%.

In the case of `NCC(=O)N1CCn2c(nc(-c3ccccc3)c2Nc2ccc3c(c2)OCO3)C1`, the Inhibition is given as -1.15%.

As for `COC(=O)c1cccc2oc(-c3cccc(OC)c3NC(=O)c3cc(-c4ccccc4)on3)nc12`, the Inhibition worked out at 4.98%.

Regarding `O=C(Nc1nc(-c2ccccn2)cs1)C1CC1c1ccccc1F` (stereo not given), the Inhibition was 3.89%.

On to `CCCNC(=O)N1CCC2(CC1)CC(=O)c1cc(C)ccc1O2`, for which the Inhibition stood at 10.17%.

Regarding `CCCCc1ccc(NC(=O)Nc2ccc(O[C@H]3CCCC[C@@H]3N(C)c3ccccc3)c(F)c2)cc1`, the Inhibition was 9.29%.

In the case of `O=C(Nc1cccc(Cl)c1)c1cnc(N2CCN(c3ccncc3)CC2)c(Cl)c1`, the Inhibition is reported as 6.8%.

Regarding `Cl.NCC(c1cccs1)S(=O)(=O)c1ccccc1` (stereo not given), the Inhibition was -0.69%.

As to `CS(=O)(=O)N1CCC(Cn2nc(Cc3cccc4ccccc34)c3c(N)ncnc32)CC1`, the Inhibition turned out to be 3.3%.

For the compound `CC(C)(C)c1cc(C(=O)Nc2cccnc2)cc(C(=O)Nc2cccnc2)c1`, the Inhibition came out at 6.88%.

`COc1cccc2c(C)nc(N=C(N)N)nc12.O=C(O)C(F)(F)F.O=C(O)C(F)(F)F`: the Inhibition was found to be 7.95%.

With `Cc1ccc(S(=O)(=O)N2CCN(C(=O)c3cc(-c4ccccc4)n[nH]3)CC2)cc1`, the Inhibition came out at 11.29%.

In the case of `Brc1c(-c2ccc3c(c2)OCO3)nc2ncccn12`, the Inhibition was 5.08%.

As to `Cc1cnc(N2CCN[C@@H](Cc3ccccc3)C2)nc1Oc1ccc(-n2ccnc2)cc1.Cl`, the Inhibition is reported as -1.63%.

For the compound `CCC(Sc1nc2ccccc2o1)C(=O)Nc1nnc(C)s1` (stereo not given), the Inhibition is given as -8.34%.

Regarding `Cl.NCCCC(N)(C(=O)O)C(F)F.O` (stereo not given) [EFLORNITHINE HYDROCHLORIDE], the Inhibition is reported as -2.06%.

For `CCC(C)NC(=O)c1ccc(NC(=O)C2(c3ccccc3)CCCC2)cc1` (stereo not given), the Inhibition is reported as -4.39%.

`COc1ccc(-c2cnc3cnc(-c4cccc(OC(C)C)c4)cn23)cc1`: the Inhibition worked out at 4.77%.

As to `CN1CCCN(C(c2ccccc2)c2ccc(Cl)cc2)CC1` (stereo not given) [HOMOCHLORCYCLIZINE], the Inhibition stood at 4.77%.
